# Data published in the supplement of paper PMC4840960.
# System: E18 rat cortical neuron-glia co-culture
# Assay: myelination (MBP fiber length per Olig2+ nucleus), % of 1 µM DAPT response (DMSO = 0) (% of DAPT); higher = more myelination, active = 50 or more
# Conditions: 5 µM; treatment time: 8 days (DIV5-DIV13)
# Method in brief: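 Library compounds at 1 or 5 µM in myelination medium were applied from DIV5 to DIV13 to papain-dissociated E18 rat cortical co-cultures seeded at 20,000 cells/well on poly-d-lysine/laminin 96-well plates. Fixed cells (4 % paraformaldehyde) were immunostained for MBP and Olig2 with DAPI, and four 10X fields were analysed in each duplicate well. Continuous straight MBP fiber length per Olig2+ nucleus was set to 0 for 0.1 % DMSO and to 100 for a 1 µM positive control.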
row,SMILES,myelination
1,Cn1nnc2c(C(N)=O)ncn2c1=O [Temozolomide],-12.8 (inactive)
2,CCCCC(=O)O[C@H]1CC[C@H]2[C@@H]3CCc4cc(O)ccc4[C@H]3CC[C@]12C [Estradiol valerate],11.9 (inactive)
3,CCCSc1ccc2[nH]c(NC(=O)OC)nc2c1 [Albendazole],-37.4 (inactive)
4,CC(N)C12CC3CC(CC(C3)C1)C2 (stereo not drawn) [Rimantadine],62.2
5,Cc1occc(=O)c1O [Maltol],-13.4 (inactive)
6,CC1(C)O[C@@H]2C[C@H]3[C@@H]4CCC5=CC(=O)C=C[C@]5(C)[C@@]4(F)[C@@H](O)C[C@]3(C)[C@]2(C(=O)CO)O1 [Triamcinolone Acetonide],19.3 (inactive)
7,CC12CC3CC(C)(C1)CC(N)(C3)C2 [Memantine],-7.18 (inactive)
8,NS(=O)(=O)c1cc2c(cc1C(F)(F)F)NCNS2(=O)=O [Hydroflumethiazide],-13.7 (inactive)
9,CCc1cccc2c3c([nH]c12)C(CC)(CC(=O)O)OCC3 (stereo not drawn) [Etodolac],16.1 (inactive)
10,Cc1ccc(S(=O)(=O)NC(=O)NN2CCCCCC2)cc1 [Tolazamide],-16.8 (inactive)
11,C#C[C@]1(O)CC[C@H]2[C@@H]3CCC4=Cc5oncc5C[C@]4(C)[C@H]3CC[C@@]21C [Danazol],-24.3 (inactive)
12,O=C(O[C@H]1[C@H](Oc2ccccc2COC(=O)C2(O)C=CCCC2=O)O[C@H](CO)[C@@H](O)[C@@H]1O)c1ccccc1 (stereo partly drawn) [Tremulacin],30.4 (inactive)
13,Cc1ccc(C)c(OCCCC(C)(C)C(=O)O)c1 [Gemfibrozil],-7.17 (inactive)
